Experimental findings from PubChem BioAssay (NCATS) are described below.

The target of test [1] is Cytochrome P450 1A2 (Homo sapiens) (UniProt P05177). As to the kind of experiment: p450-cyp1a2 (AID 410; calls by dose curve; note: potency is the fitted concentration of half-maximal effect). The essentials: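 Luminescent readout of luciferin formed from Luciferin-ME by human CYP1A2; data normalized against complete inhibition by 57 uM furafylline. Enzyme 20nM, substrate 100uM at Km, 100mM KPO4 buffer, 60 min reaction at room temperature.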
In test [2] the target is Mitogen-activated protein kinase 10 (Mus musculus) (UniProt Q61831). As to the kind of experiment: JNK3 AlphaScreen Assay (AID 530; active = well fitted curve in either direction with a large enough effect, not every such curve was filed as active;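 note: kinase came from lysate of stimulated human HepG2 cells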; note: potency is the fitted concentration of half-maximal effect). The essentials: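 Inhibitors reduce antibody binding to phosphorylated biotin-cJun, lowering AlphaScreen luminescence. Lysates from HepG2 cells pre-activated by IL-1beta plus TNF-alpha supplied JNK3; compounds were titrated.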
The target in test [3] is Cytochrome P450 3A4 (Homo sapiens) (UniProt P08684). As to the kind of experiment: qHTS Assay for Activators of Cytochrome P450 3A4 (AID 885). Note: nearly all actives have a fitted effect of over 65% in size. An outline of the steps:
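Quantitative HTS format: compounds preincubated with 20nM human CYP3A4 and Luciferin-PPXE substrate at KM, reaction started by NADPH regeneration, stopped after 60 min, luciferase luminescence read 20 min later.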

The target of test [4] is Cytochrome P450 2D6 (Homo sapiens) (UniProt P10635). As to the kind of experiment: qHTS Assay for Inhibitors and Substrates of Cytochrome P450 2D6 (AID 891). Note: potency is the fitted concentration of half-maximal effect; nearly all actives have a fitted effect of over 60% in size. An outline of the steps:
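Human CYP2D6 (5 nM) with 30 uM Luciferin-ME EGE (at Km) in 100 mM KPO4, compound preincubated 10 min, then NADPH regeneration system for 60 min at room temperature. Luciferin read by luminescence; normalized to 1.43 uM quinidine.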

Test [5] in a line: Cell Viability - BJ (AID 421; calls by dose curve;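 note: potency is the fitted concentration of half-maximal effect; cells exposed to compound for 40 hours at 37 °C before readout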). The conditions noted are these: BJ fibroblast viability, qHTS. An outline of the steps:
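Quantitative HTS: ATP depletion in BJ cells after 40 hr compound exposure in complete culture medium, detected with CellTiter-Glo; AC50 from standard Hill fits.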
(Quantitative high-throughput screening tests each substance at several concentrations.)

Test [6] can be described thus: Cell Viability - Jurkat (AID 426;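 active = dose-dependent loss of cell ATP signal giving a full or clear fitted curve, ranked by lower potency value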; note: potency is the fitted concentration of half-maximal effect). The conditions noted are these: qHTS. An outline of the steps:
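qHTS, 1536-well; Jurkat E6-1, 5000 cells/well, complete medium; cpd 40 hr, 37 °C; CellTiter-Glo 20 min RT; luminescence. AC50 by Hill fit.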

Test [7] can be described thus: Cell Viability - Hek293 (AID 427;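 active = compounds whose dose-response curve shows a full or clear partial loss of cell viability, called from curve shape rather than a numeric limit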;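 note: potency is the fitted concentration of half-maximal effect; cells exposed to compound for 40 hours at 37 °C before reading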). The conditions noted are these: qHTS. The essentials:
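AC50 values derive from Hill-modelled concentration-response of ATP-based luminescence, normalized between DMSO-only and 100 uM tamoxifen controls. Cells were exposed in complete culture medium for 40 hr at 37 °C before detection.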

Test [8] can be described thus: Cell Viability - SK-N-SH (AID 435; calls by dose curve;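 note: potency is the fitted concentration of half-maximal effect; compound exposure lasted 40 h at 37 °C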). To be noted: SK-N-SH neuroblastoma cell viability qHTS. An outline of the steps:
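SK-N-SH neuroblastoma cells (1500/well) treated 40 h at 37 °C in complete medium; viability read as cellular ATP by CellTiter-Glo luminescence. Normalized to DMSO and 100 uM tamoxifen; AC50 from Hill fits of qHTS concentration-response.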

Test [9] in a line: Cell Viability - N2a (AID 540).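 For activity change, negative = cytotoxicity: plate controls were DMSO alone for no effect and tamoxifen control for full effect.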 Note: nearly all actives have a fitted effect of over 45% in size. Note: potency is the fitted concentration of half-maximal effect. The conditions noted are these: N2a mouse neuroblastoma cell viability; activity change, negative = cytotoxicity: at 92.2 µM (top of the series). The essentials: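 Luminescent ATP signal (CellTiter-Glo, 20 min at room temperature) served as the viability read-out after N2a cells were treated with compounds for 40 hours at 37 °C. Concentration-response data were fitted to the Hill equation for AC50.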

The nature of test [10]: Cell Viability - H-4-II-E (AID 543). Note: nearly all actives have a fitted effect of over 35% in size. Note: potency is the fitted concentration of half-maximal effect. An outline of the steps:
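Luminescent ATP signal (CellTiter-Glo) served as the viability read-out, with cytotoxicity seen as a concentration-dependent ATP drop. Cells were treated for 40 hours in complete medium. AC50 values derive from Hill-equation modelling.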

The nature of test [11]: Cell Viability - SH-SY5Y (AID 544). Note: nearly all actives have a fitted effect of over 55% in size. Note: potency is the fitted concentration of half-maximal effect. To be noted: SH-SY5Y neuroblastoma cell viability; viability change, negative = cytotoxic: at 92.2 µM (top of the series). An outline of the steps:
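Luminescent ATP read-out (CellTiter-Glo) measures loss of viable SH-SY5Y neuroblastoma cells after 40 hr compound exposure at 37 °C. AC50 values derive from standard Hill modelling of qHTS concentration-response data.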

Test [12] in a line: Cell Viability - Renal Proximal Tubule (AID 545). Note: nearly all actives have a fitted effect of over 40% in size. Note: potency is the fitted concentration of half-maximal effect. To be noted: renal proximal tubule cells viability, primary cells of rat origin; activity change, negative = cytotoxicity: at 91.7 µM (top of the series). An outline of the steps:
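Rat renal proximal tubule primary cells, 1000/well, exposed to compounds for 40 hr at 37 °C in complete medium; cellular ATP read by CellTiter-Glo luminescence. AC50 from concentration-response fitted with standard Hill equation.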

The nature of test [13]: Cellular Toxicity (caspase-3) HepG2 (AID 654).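 Note: cells exposed to compound for 16 hours before reading; 0% = DMSO alone and 100% = caspase signal from 100 µM tamoxifen.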 An outline of the steps:
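Cells plated 5 hr at 37 °C, compound added, incubated 16 hr at 37 °C. Caspase-Glo 3/7 reagent followed, 20 min at room temperature, then luminescence read. Activation scored as signal increase; AC50 from Hill fit.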

A short description of test [14]: Cellular Toxicity (caspase-3) Hek293 (AID 664).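 Note: cells exposed to compound for 16 h at 37 °C before readout.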 The conditions noted are these: HEK293 caspase-3 activation, DMSO = 0%, 100 µM tamoxifen = 100%; at 92.2 µM (top of the series). An outline of the steps:
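Cells plated, 5 hr at 37 °C; compounds added; 16 hr at 37 °C; Caspase-Glo 3/7 reagent, 20 min RT; luminescence read. Activation expressed relative to DMSO and 100 uM tamoxifen, AC50 by Hill model.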

The nature of test [15]: Cellular Toxicity (caspase-3) N2a (AID 665).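 Note: compound exposure lasted 16 h at 37 °C before readout.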 The conditions noted are these: Potency: caspase-3 activation. An outline of the steps:
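N2a cells, 1500/well, 5 h settle at 37 °C; cpd 16 h, 37 °C; Caspase-Glo 3/7, 1 h RT; luminescence. Norm: DMSO = 0, 10 uM staurosporine = 100%. AC50, Hill fit.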

For test [16], the target named is Peroxisome proliferator-activated receptor alpha (Homo sapiens) (UniProt Q07869). Briefly: qHTS assay for small molecule agonists of the peroxisome proliferator-activated receptor alpha (PPARalpha) signaling pathway (AID 651778). Note: % of control where 0% means no effect. The conditions noted are these: PathHunter PPARalpha complementation, chemiluminescence, 6 h; max response: active compounds read high. The essentials: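 Cells plated at 2,000/well and held overnight at 37 C, 5% CO2, then compound added by pin tool for 6 hr; after PathHunter detection reagent and 60 min at room temperature, chemiluminescence from enzyme complementation was read.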

Test [17] addresses Cytochrome P450 3A4 (Homo sapiens) (UniProt P08684). As to the kind of experiment: qHTS Assay for Inhibitors and Substrates of Cytochrome P450 3A4 (AID 884). Note: nearly all actives have a fitted effect of over 50% in size. Note: potency is the fitted concentration of half-maximal effect. An outline of the steps: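 20 nM human CYP3A4 with 25 uM Luciferin-PPXE (at KM) in 200 mM KPO4, preincubated 10 min with compound; NADPH regeneration started a 60 min RT reaction. Luciferin detected by luminescence, normalized to 57 uM ketoconazole as full inhibition.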

SMILES strings stand for the structures. Several values for one entry are separate records, joined by “and”; a condition that tells them apart may be missing. Identical values can stand only once. Values without a mark were called inactive. Results filed as inconclusive are left out. Activity calls are given as the source filed them. Unless noted, calls come from the whole dose curve; as a rule, active = well fitted curve in the direction sought with a large enough effect; inconclusive = small, poorly fitted or top-dose-only effect, or another doubt; inactive = no such curve, though single readings can be large; an effect the other way counts as inactive or inconclusive.

Chain of Cytochrome P450 3A4 (Homo sapiens) (P08684 whole entry, looked up): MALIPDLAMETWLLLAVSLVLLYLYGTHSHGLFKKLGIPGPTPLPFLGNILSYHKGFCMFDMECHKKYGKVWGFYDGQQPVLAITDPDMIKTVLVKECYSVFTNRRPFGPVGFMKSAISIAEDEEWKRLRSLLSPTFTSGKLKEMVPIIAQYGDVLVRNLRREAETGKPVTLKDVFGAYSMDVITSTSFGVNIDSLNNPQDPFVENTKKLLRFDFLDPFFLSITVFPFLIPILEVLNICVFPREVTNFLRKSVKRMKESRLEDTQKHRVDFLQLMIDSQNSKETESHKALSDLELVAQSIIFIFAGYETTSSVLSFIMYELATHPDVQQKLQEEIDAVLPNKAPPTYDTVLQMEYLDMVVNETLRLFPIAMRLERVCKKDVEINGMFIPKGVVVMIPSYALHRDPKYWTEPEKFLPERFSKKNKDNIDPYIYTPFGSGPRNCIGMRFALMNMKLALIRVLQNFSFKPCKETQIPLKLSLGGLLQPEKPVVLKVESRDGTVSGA
Chain of Peroxisome proliferator-activated receptor alpha (Homo sapiens) (Q07869 whole entry, looked up): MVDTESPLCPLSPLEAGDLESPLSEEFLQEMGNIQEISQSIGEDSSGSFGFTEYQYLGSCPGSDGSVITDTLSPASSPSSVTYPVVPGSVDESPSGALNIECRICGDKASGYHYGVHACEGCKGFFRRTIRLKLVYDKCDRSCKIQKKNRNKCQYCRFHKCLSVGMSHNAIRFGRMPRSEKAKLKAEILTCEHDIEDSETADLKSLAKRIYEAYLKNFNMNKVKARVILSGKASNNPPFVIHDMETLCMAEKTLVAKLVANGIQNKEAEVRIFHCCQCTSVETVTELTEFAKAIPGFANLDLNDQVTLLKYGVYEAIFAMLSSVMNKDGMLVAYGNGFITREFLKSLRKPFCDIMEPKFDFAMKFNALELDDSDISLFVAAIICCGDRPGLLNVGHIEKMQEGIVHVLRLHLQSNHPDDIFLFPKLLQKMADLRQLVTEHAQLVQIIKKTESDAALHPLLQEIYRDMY
Chain of Cytochrome P450 1A2 (Homo sapiens) (P05177 whole entry, looked up): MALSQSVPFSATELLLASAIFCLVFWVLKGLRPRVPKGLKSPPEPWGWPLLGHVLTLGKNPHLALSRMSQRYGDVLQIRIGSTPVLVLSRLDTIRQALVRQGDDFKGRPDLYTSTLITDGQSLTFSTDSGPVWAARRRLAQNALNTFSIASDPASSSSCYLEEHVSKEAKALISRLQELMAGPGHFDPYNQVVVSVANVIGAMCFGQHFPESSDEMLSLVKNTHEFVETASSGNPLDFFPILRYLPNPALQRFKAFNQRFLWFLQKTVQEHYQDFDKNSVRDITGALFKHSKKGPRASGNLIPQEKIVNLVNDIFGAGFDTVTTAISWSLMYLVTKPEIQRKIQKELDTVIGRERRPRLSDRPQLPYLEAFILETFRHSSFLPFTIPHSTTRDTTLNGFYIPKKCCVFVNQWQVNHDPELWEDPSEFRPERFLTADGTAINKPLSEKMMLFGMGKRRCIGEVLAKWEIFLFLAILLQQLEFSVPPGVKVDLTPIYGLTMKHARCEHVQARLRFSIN
Chain of Cytochrome P450 2D6 (Homo sapiens) (P10635 whole entry, looked up): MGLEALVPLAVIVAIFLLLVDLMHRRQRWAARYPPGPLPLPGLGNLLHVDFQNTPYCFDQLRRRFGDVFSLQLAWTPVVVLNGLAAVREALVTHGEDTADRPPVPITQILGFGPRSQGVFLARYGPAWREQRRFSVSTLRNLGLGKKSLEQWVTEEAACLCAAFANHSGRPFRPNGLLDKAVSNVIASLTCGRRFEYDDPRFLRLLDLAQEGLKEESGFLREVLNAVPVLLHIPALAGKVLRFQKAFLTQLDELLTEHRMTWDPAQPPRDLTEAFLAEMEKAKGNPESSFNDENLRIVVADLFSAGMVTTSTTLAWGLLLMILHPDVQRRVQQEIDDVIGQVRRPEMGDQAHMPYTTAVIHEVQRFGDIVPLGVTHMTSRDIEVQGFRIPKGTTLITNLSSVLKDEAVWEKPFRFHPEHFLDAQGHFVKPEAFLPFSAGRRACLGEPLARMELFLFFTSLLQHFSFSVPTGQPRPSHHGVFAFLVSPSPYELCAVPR

As to `C#CCOC(=O)NC(/C=C/CCCC)c1ccccc1` (centres undefined), the Potency in test [1] is 15.8 µM (active). In addition, the Potency entry in [2] and in [3] was “inactive” throughout.
Consider `COc1cc(/C=C\C(=O)CC(=O)/C=C\c2ccc(O)c(OC)c2)ccc1O`, for which the Potency in [1] and in test [4] was 15.8 µM (active) throughout. Further, the Potency entry in test [2] was “inactive”.
As to `c1cc(OCC2CO2)cc(OCC2CO2)c1` (centres undefined), the Potency in test [5] was 27.4 µM (active); in [6], 41.9 µM (active); in [7], 32.9 µM (active); in [8], 9.23 µM (active); in test [9] it was 31.6 µM (active); in test [10], 39.8 µM (active). The figures for the Potency in test [11] and in [12] were 0.251 µM (active) and 31.6 µM (active), respectively. For the same compound, the Potency entry in [13] and in test [15] was “inactive” each time. Further, the caspase-3 activation in test [14] is 8.84%. For the same compound, the max response in [16] was -3.13% and -3.49%.
Regarding `C=CC(=O)OCCOCCOC(=O)C=C`, the Potency in test [5] is 35.8 µM (active); in [6], 7.5 µM (active); in test [7] it was 27 µM (active); in test [8] it was 22.7 µM (active); in test [10], 20 µM (active); in test [11] it was 6.31 µM (active). Also, the Potency in test [12] was 20 µM (active). For the same compound, the Potency result in test [2], in test [13], in test [15] and in [17] was “inactive” throughout. The activity change, negative = cytotoxicity in test [9] was -114% (active). Also, the caspase-3 activation in test [14] was 5.92%. Moreover, in test [16], the max response was -4.05%.
In the case of `O=[N+]([O-])c1cc([N+](=O)[O-])c2ccc(S(=O)(=O)O)cc2c1O`, the Potency in test [5], in test [6], in [7] and in test [8] was greater than 92 µM in each case. Also, the Potency entry in [9], in test [10], in [11], in test [12], in test [13] and in test [15] was “inactive” in each case. Moreover, the caspase-3 activation in [14] was 1.41%.
Take `c1ccc2c(c1)-c1cccc3c1c-2cc1ccccc13`: the Potency in [5] is greater than 92 µM; in [6] it was greater than 92 µM; in test [7], greater than 92 µM; in test [8], greater than 92 µM; in [2], 2.51 µM [activator] (active). Besides, the Potency result in test [9], in test [11], in test [12], in test [13], in test [15] and in test [17] was “inactive” each time. The caspase-3 activation in [14] is -2.54%. The max response in [16] was -0.066% and -2.89%.
In the case of `Oc1ccc2cc(SSc3ccc4cc(O)ccc4c3)ccc2c1`, the Potency was 49.1 µM (active) in test [5]; 36.7 µM (active) in [6]; 46.2 µM (active) in [7]; 42.5 µM (active) in test [8]; 50.1 µM (active) in test [10]; 15.8 µM (active) in [17]. In addition, the activity change, negative = cytotoxicity is -111% (active) in test [9] and -82.8% (active) in test [12]. In addition, the viability change, negative = cytotoxic in test [11] is -101% (active). For the same compound, the Potency entry in [13], in test [15] and in test [3] was “inactive” each time. Moreover, the caspase-3 activation in test [14] was 15.1%. The max response in [16] was -7.41%.
Consider `CN(C)c1ccc(C2(c3ccc(N(C)C)cc3)OC(=O)c3cc(N(C)C)ccc32)cc1`, for which the Potency in test [5], in test [6], in test [7] and in [8] was greater than 92 µM throughout. The Potency entry in test [9], in test [10], in [11], in test [12], in [13] and in test [15] was “inactive” in each case. In [3], the Potency entry is “inactive”. Also, the caspase-3 activation in [14] was -1.05%. In addition, the max response in [16] is -2.57%.
Regarding `CNc1ccc(O)cc1`, the Potency in test [6] was 2.14 µM (active); in [7] it was 40.8 µM (active); in [8] it was 23.5 µM (active); in test [9], 31.6 µM (active); in test [10], 20 µM (active); in test [11], 2 µM (active). Besides, in test [17], the Potency is 12.6 µM (active). Moreover, the Potency entry in test [2], in test [13], in [15] and in test [3] was “inactive” throughout. Moreover, the caspase-3 activation in test [14] is -11.1%. Moreover, in [16], the max response was -6.09%.
With `c1ccc2c(c1)ccc1cc3c(ccc4ccccc43)cc12`, the Potency in test [5], in test [6], in test [7] and in [8] was greater than 92 µM throughout. Besides, the Potency result in test [9], in test [10], in [11], in [12], in test [13] and in [15] was “inactive” in each case. In addition, the Potency entry in [17] was “inactive”. For the same compound, the caspase-3 activation in [14] is -3.42%. The max response in [16] is -1.24%.
